Values joined by “and” are separate entries in the source; they are usually repeats but may differ in a detail not shown here. Equal values may be shown once. Values without a mark were called inactive. Inconclusive results are not listed. Active and inactive are the calls of the source. Unless noted, the call rests on the fitted dose curve; in most records, active means well fitted curve in the direction sought with a large enough effect in the repeat runs; inconclusive means weak or mixed curves; inactive means no such curve, though single readings can be large; an effect the other way counts as inactive or inconclusive.

Seven compounds from PubChem BioAssay (Tox21) can be followed below.

Experiment [1] in a line: qHTS assay for small molecules that induce genotoxicity in human embryonic kidney cells expressing luciferase-tagged ATAD5 (AID 651632). Further: nearly all actives have a fitted effect of over 15% in size. The essentials: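 HEK293T cells carrying luciferase-tagged ATAD5 were given compound or DMSO vehicle and incubated 16 hr at 37C, 5% CO2. Luciferase activity was read after 30 min at room temperature with Amplite; a rise signals genotoxic stress.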
(qHTS replaces the single test concentration by a dilution series.)

Experiment [2] in a line: qHTS assay for small molecule agonists of the p53 signaling pathway - cell viability (AID 651633; calls by dose curve; further: nearly all actives have a fitted effect of over 30% in size; further: potency means the concentration at half of the fitted maximal effect). The essentials:
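Viability counter-read: CellTiter-Glo luminescence (30 min, room temperature) in the same p53RE-bla plates. These plates had been exposed to compounds for 16 h at 37 C.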

Experiment [3] can be described thus: qHTS assay for small molecules that induce genotoxicity in human embryonic kidney cells expressing luciferase-tagged ATAD5 - cell viability (AID 651634; calls by dose curve; further: nearly all actives have a fitted effect of over 25% in size; further: potency means the concentration at half of the fitted maximal effect). The essentials:
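HEK293T cells carrying luciferase-tagged ATAD5, 2,000 cells/well, exposed to compound for 15.5 hr at 37C. Viability read as live-cell protease activity by CellTiter-Fluor fluorescence after 30 min at 37C.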

Experiment [4] in a line: qHTS assay for small molecule disruptors of the mitochondrial membrane potential - cell viability (AID 720634; calls by dose curve; further: nearly all actives have a fitted effect of over 20% in size; further: potency means the concentration at half of the fitted maximal effect). In short, it runs like this:
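HepG2 cells, 2,000 per well, attached overnight, then treated 1 hr at 37 C, 5% CO2. Viability read as ATP by CellTiter-Glo luminescence after 30 min at room temperature. Read in the same wells as the m-MPI membrane-potential dye assay.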

Experiment [5] in a line: qHTS assay for small molecule disruptors of the mitochondrial membrane potential (AID 720635). Further: potency means the concentration at half of the fitted maximal effect. The essentials:
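Mitochondrial membrane potential tracked with Mito-MPS dye, red aggregates (ex 540/em 590 nm) against green monomers (ex 490/em 535 nm). Compound treatment 1 hr at 37C, dye 30 min in HepG2.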

Experiment [6] in a line: qHTS assay to test for compound auto fluorescence at 590 nm (red) in HepG2 cells (AID 720674). The essentials: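 1 hr compound incubation on HepG2 cells, 37 C, 5% CO2; plate read ex 540 nm / em 590 nm; intensities reported as Rose Bengal sodium equivalents.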
Experiment [7] in a line: qHTS assay to test for compound auto fluorescence at 535 nm (green) in HepG2 cells (AID 720675).
The nature of experiment [8]: qHTS assay to test for compound auto fluorescence at 460 nm (blue) in HEK293 cells (AID 720678). The essentials:
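After cell attachment (4-5 hr, 37C), compounds were pinned onto HEK293 monolayers in 10% dialyzed FBS medium. The blue channel (405/460 nm) was read following overnight culture. Equivalency was calculated against triamterene.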

The nature of experiment [9]: qHTS assay to test for compound auto fluorescence at 590 nm (red) in HEK293 cells (AID 720679). The essentials: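 Plates of HEK293 cells (10% dialyzed FBS) are treated with 23 nL compound or DMSO vehicle after a 4-5 hr attachment period, incubated overnight at 37C, and read for red fluorescence at 540/590nm.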
A short description of experiment [10]: qHTS assay to test for compound auto fluorescence at 535 nm (green) in HEK293 cells (AID 720680).
A short description of experiment [11]: qHTS assay to test for compound auto fluorescence at 460 nm (blue) in HEK293 cell free culture (AID 720681). In short, it runs like this:
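Blue fluorescence (Ex 405/Em 460 nm, triamterene-equivalent) was read immediately after pin transfer of compound or DMSO into medium (DMEM, 10% FBS) without cells.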

Experiment [12] is described as follows: qHTS assay to test for compound auto fluorescence at 535 nm (green) in HEK293 cell free culture (AID 720682). In short, it runs like this: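 Fluorescein serves as the green reference fluorophore; each compound's intrinsic emission at 535 nm (excitation 485 nm) is reported as an equivalent amount of that dye, measured in serum-containing DMEM without cells.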

The nature of experiment [13]: qHTS assay to test for compound auto fluorescence at 590 nm (red) in HEK293 cell free culture (AID 720683). In short, it runs like this: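 Red-channel autofluorescence of compounds in culture medium (DMEM, 10% FBS), no cells, measured at 540/590 nm. Rose Bengal sodium is the reference fluorophore for equivalence.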
Experiment [14] in a line: qHTS assay to test for compound auto fluorescence at 590 nm (red) in HepG2 cell free culture (AID 720684). The essentials:
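Steps: dispense MEM/10% FBS medium, no cells; pin compound or DMSO vehicle; read red channel, Ex/Em 540/590 nm. Output given as Rose Bengal sodium equivalents.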

A short description of experiment [15]: qHTS assay to test for compound auto fluorescence at 460 nm (blue) in HepG2 cell free culture (AID 720685). In short, it runs like this: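 Compound (23 nL) or DMSO pinned into cell-free MEM with 10% FBS; blue fluorescence read at 405/460 nm excitation/emission, expressed as auto-fluorescence equivalency to triamterene.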
Experiment [16] can be described thus: qHTS assay to test for compound auto fluorescence at 535 nm (green) in HepG2 cell free culture (AID 720686).
A short description of experiment [17]: qHTS assay to test for compound auto fluorescence at 460 nm (blue) in HepG2 cells (AID 720687). In short, it runs like this: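 Blue-channel autofluorescence (Ex/Em 405/460 nm, triamterene-equivalent) was measured after 1 hr compound exposure at 37 C, 5% CO2. Cells were HepG2, plated overnight at 37 C in MEM plus 10% FBS.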
Experiment [18] in a line: qHTS assay for small molecule agonists of the p53 signaling pathway (AID 651631; calls by dose curve; further: nearly all actives have a fitted effect of over 15% in size; further: potency means the concentration at half of the fitted maximal effect). In short, it runs like this: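 Read-out is beta-lactamase FRET fluorescence measured 2 h after substrate addition at room temperature, in HCT-116 cells with a p53 response element-driven reporter exposed to compounds for 16 h at 37 °C.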
The target of experiment [19] is Glucocorticoid receptor (Homo sapiens) (UniProt P04150). Kind of experiment: qHTS assay to identify small molecule antagonists of the glucocorticoid receptor (GR) signaling pathway (AID 720692; active means well fitted inhibition curve with a large enough effect in the signal ratio in the repeat runs, not every such curve was filed as active; the % refers to the signal ratio; further: potency means the concentration at half of the fitted maximal effect). In short, it runs like this: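 GR-bla HeLa cells carrying a GRE-driven beta-lactamase reporter received compound after 4 h plating, then dexamethasone (5 nM final). After 18 h at 37C, the FRET substrate was loaded for 2 h at room temperature and fluorescence read.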
Chain of Glucocorticoid receptor (Homo sapiens) (P04150 whole entry, looked up): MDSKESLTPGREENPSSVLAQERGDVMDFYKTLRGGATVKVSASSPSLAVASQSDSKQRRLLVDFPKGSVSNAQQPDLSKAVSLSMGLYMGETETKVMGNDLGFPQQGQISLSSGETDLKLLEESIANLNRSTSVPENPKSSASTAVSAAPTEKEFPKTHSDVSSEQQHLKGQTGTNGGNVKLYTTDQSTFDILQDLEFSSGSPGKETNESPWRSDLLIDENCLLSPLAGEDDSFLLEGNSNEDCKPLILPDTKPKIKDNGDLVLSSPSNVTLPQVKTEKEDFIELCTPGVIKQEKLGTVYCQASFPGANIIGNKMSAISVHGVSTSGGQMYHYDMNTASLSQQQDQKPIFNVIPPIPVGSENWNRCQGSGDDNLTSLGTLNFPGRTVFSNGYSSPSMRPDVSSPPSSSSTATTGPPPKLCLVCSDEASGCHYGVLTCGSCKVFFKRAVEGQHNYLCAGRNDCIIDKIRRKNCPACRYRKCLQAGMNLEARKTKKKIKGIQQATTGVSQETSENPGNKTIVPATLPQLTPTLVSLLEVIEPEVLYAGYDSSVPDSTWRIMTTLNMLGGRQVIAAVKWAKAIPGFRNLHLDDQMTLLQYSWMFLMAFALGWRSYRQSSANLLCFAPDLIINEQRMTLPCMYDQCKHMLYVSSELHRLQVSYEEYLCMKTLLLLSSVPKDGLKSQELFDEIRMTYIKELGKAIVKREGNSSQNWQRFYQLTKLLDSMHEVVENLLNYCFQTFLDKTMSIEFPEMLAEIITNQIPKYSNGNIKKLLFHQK

For the compound `ClC(Cl)=C(c1ccc(Cl)cc1)c1ccc(Cl)cc1`, the Potency result in experiment [1], in [3], in experiment [4], in experiment [8], in experiment [11] and in experiment [15] was “inactive” in each case. For the same compound, the Potency entry in experiment [17] is “inactive”. Further, the Potency in experiment [2] is 70.3 µM (active) and 48.6 µM (active); in experiment [5] it was 22.2 µM (active) and 24.3 µM (active). The result in experiment [6], in [7], in experiment [9], in experiment [10], in experiment [12] and in experiment [13] was inactive. For the same compound, the compound was classed as inactive in [14] and in experiment [16].
As to `ClC1=C(Cl)C2(Cl)C3C(Cl)C(Cl)CC3C1(Cl)C2(Cl)Cl` (stereo not drawn), the Potency entry in [1], in [3], in experiment [4], in [8], in experiment [11] and in experiment [15] was “inactive” each time. In addition, in experiment [17], the Potency entry was “inactive”. The Potency in experiment [2] was 54.3 µM (active) and 61.1 µM (active); in experiment [5], 7.67 µM (active) and 13.7 µM (active). The outcome in [6], in experiment [7], in [9], in experiment [10], in experiment [12] and in experiment [13] was inactive. For the same compound, the compound was classed as inactive in [14] and in [16].
Turning to `c1ccc(OCC2CO2)cc1` (stereo not drawn), the Potency result in experiment [18], in experiment [2], in experiment [4], in experiment [8], in experiment [11] and in [15] was “inactive” each time. Also, the Potency entry in experiment [17] is “inactive”. Also, the outcome in experiment [6], in experiment [7], in [9], in experiment [10], in experiment [12] and in experiment [13] was inactive. Moreover, the compound was classed as inactive in experiment [16].
Consider `CCC(C)c1cc([N+](=O)[O-])cc([N+](=O)[O-])c1OC(=O)C=C(C)C` (stereo not drawn), for which the Potency was 12.2 µM (active) in experiment [18], 30.6 µM (active) in experiment [3] and 19.5 µM (active) in [19]. For the same compound, the Potency result in experiment [1], in experiment [8], in [11], in [15] and in experiment [17] was “inactive” each time. Further, the compound was classed as inactive in experiment [6], in experiment [7], in experiment [9], in [10], in [12] and in [13]. Besides, the compound was classed as inactive in [14] and in [16].
With `CC(C)Oc1cccc(NC(=O)c2ccccc2C(F)(F)F)c1`, the Potency entry in experiment [1], in experiment [2], in experiment [3], in [8], in experiment [11] and in experiment [15] was “inactive” throughout. Also, the Potency entry in experiment [17] is “inactive”. The Potency in experiment [4] is 30.6 µM (active); in [5], 17.2 µM (active). In addition, the compound was called inactive in [6], in experiment [7], in experiment [9], in experiment [10], in [12] and in experiment [13]. Moreover, the outcome in experiment [14] and in [16] was inactive.
As to `CC(C)(C)c1ccc(CSc2cnn(C(C)(C)C)c(=O)c2Cl)cc1`, the Potency result in experiment [1], in [2], in experiment [3], in experiment [8], in [11] and in [15] was “inactive” throughout. For the same compound, in [17], the Potency entry was “inactive”. In addition, the Potency in experiment [4] was 24.3 µM (active); in experiment [5], 7.7 µM (active). Further, the compound was called inactive in experiment [6], in experiment [7], in experiment [9], in [10], in [12] and in [13]. Moreover, the outcome in [14] and in [16] was inactive.
For `Clc1ccc(-c2ccc(Cl)c(Cl)c2Cl)c(Cl)c1Cl`, the Potency in experiment [18] is 58.2 µM (active); in [2], 65.3 µM (active). In addition, the Potency entry in experiment [1], in [3], in [8], in [11] and in experiment [17] was “inactive” in each case. Moreover, the compound was called inactive in experiment [6], in [7], in experiment [9], in [10], in [12] and in experiment [13]. Besides, the call in experiment [14] and in experiment [16] was inactive.
